Results on seven compounds are retold here after PubChem BioAssay.

Results filed as inconclusive are left out. Calls of active or inactive are those of the source.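 How the source made its calls, unless noted: active means GFP response above 150% of the DMSO level; inconclusive means fewer than 70 events counted for a yeast strain; inactive means the rest.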

The inhibition is the drop in the measured response relative to a control, in per cent.

Assay [1] is described as follows: hit retest on RPL19A-GFP reporter strain – cell-based, S. cerevisiae, flow cytometry, cherry picks, mother/daughter gates, confirmation (AID 2270;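 active means GFP response below 50% of the DMSO control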). Conditions: 3 h, at 10 µM, stronger effect = lower value, 100 = same GFP as DMSO wells. (In general: A flow cytometer gives signals particle by particle.)
Assay [2] can be described thus: yeast TOR pathway reporter LAP4-GFP change – cell-based, cherry picks, flow cytometry, mother/daughter gates, confirmation (AID 2271;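 active means GFP response above 150% of the DMSO control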;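 further: ratio of sample to DMSO plate mean so 100% equals DMSO level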). Conditions: S. cerevisiae LAP4-GFP strain, 3 h, at 10 µM, stronger effect = higher value.
A short description of assay [3]: TOR pathway reporter MEP2-GFP, retest of hits – S. cerevisiae, flow cytometry GFP, cherry picks, confirmation (AID 2272;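 active means GFP response above 150% of the DMSO control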;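 further: ratio of well signal to plate DMSO mean so 100% equals DMSO level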). Conditions: S. cerevisiae MEP2-GFP strain, 3 h, at 10 µM, stronger effect = higher value.
Assay [4] in a line: yeast AGP1-GFP fluorescence change, single-dose – cell-based, flow cytometry, S. cerevisiae, cherry picks, confirmation (AID 2273).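 Further: median GFP channel fluorescence over the whole cell population gate.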 The note with it: S. cerevisiae AGP1-GFP strain, 3 h, at 10 µM.
Assay [5] in a line: TOR pathway CIT2 reporter hit retest – S. cerevisiae, GFP fusion, cherry picks, mother/daughter gates, confirmation (AID 2274). Conditions: S. cerevisiae CIT2-GFP strain, flow cytometry, 3 h, at 10 µM, stronger effect = higher value.
Assay [6] in a line: rapamycin-like changes in RPL19A-GFP expression – cell-based, S. cerevisiae, multiplex flow cytometry, primary screen (AID 1862; in the data active means percent of DMSO control GFP below about 86%;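 further: lower values mimic rapamycin by blocking the RPL19A rise seen in DMSO cells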). Conditions: S. cerevisiae RPL19A-GFP strain, flow cytometry fluorescence, 3 h; at 10 µM; stronger effect = lower value.
The nature of assay [7]: TOR pathway GLN3 branch reporter MEP2-GFP changes – S. cerevisiae, multiplex flow cytometry, primary screen (AID 1867;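 active means GFP response, as percent of the DMSO control, above the screen-wide mean plus 3 SD, about 139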;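 further: median GFP channel fluorescence of barcode-gated MEP2-GFP cells measured by flow cytometry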). Conditions: S. cerevisiae MEP2-GFP strain, 3 h, at 10 µM, stronger effect = higher value.
A short description of assay [8]: TOR pathway RTG branch CIT2 reporter changes – S. cerevisiae, GFP fusion, multiplex flow cytometry, primary screen (AID 1870;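 active means percent response above a set limit, the screen-wide mean plus 3 SD, cut at about 130% in these data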;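 further: barcoded CIT2-GFP strain pooled with four other GFP strains with rapamycin as positive control; median GFP fluorescence per well over plate mean of DMSO wells so 100% = DMSO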). The note with it: S. cerevisiae CIT2-GFP expression, 3 h, at 10 µM, stronger effect = higher value.
Assay [9] is described as follows: TOR pathway LAP4-GFP level changes – S. cerevisiae, multiplex flow cytometry, primary screen (AID 1873;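 active means GFP signal, as percent of the solvent control, above the screen mean plus 3 SD, about 149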). Conditions: S. cerevisiae LAP4-GFP expression, 3 h, at 10 µM, stronger effect = higher value.
Assay [10] is described as follows: reduced mouse 2C T cell binding to pMHC/ICAM-1 vesicles – MLPCN validation set, flow cytometry, LFA-1/ICAM-1 modulator project, pilot screen (AID 2523;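 active means response below a set limit, under 55% cells CD8-positive and vesicle-bound, and CD8 cells' 90th-percentile brightness under 279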;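 on vesicle binding response: mean PE anti-B7-1 fluorescence of CD8+ cells relative to row control; 100% = QL9-loaded vesicles with DMSO vehicle in the same plate row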). The note with it: 2C mouse CD8+ T cells, at 7 µM, stronger effect = lower value; double positive events: measured here: CD8+/vesicle+ event percentage.
Assay [11] has as its target Integrin beta-1 (Homo sapiens) + Integrin alpha-4 (Homo sapiens) (UniProt P13612+P05556). Nature of the assay: alpha4beta1 integrin LIBS antibody binding reduction – U937 cells, HUTS-21 mAb, flow cytometry, validation set, VLA-4 allosteric modulator project, pilot screen (AID 2674;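 active means inhibition above 50%, about 3 SD of the validation set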;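 further: antibody binding induced by the VLA-4 ligand LDV present at three times its Kd; 0% = LDV ligand with antibody and no compound and 100% = antibody without LDV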). The note with it: HUTS-21 LIBS mAb binding, at 6.7 µM, stronger effect = higher value.
Assay [12] can be described thus: calorie-restriction mimetic ROS inhibitors, yeast – validation compound set, pilot screen (AID 2706;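 active means superoxide response below 65% of plate, a cut near 3 SD across the whole screen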;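 further: yeast exposed to compound for one week at 30 degrees C before staining; 100% = mean of all compound wells on the same plate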). The note with it: S. cerevisiae aging, superoxide DHE fluorescence; at 10 µM; stronger effect = lower value.
For assay [13], the target named is Beta-adrenergic receptor kinase 1 (Homo sapiens) (UniProt P25098). Nature of the assay: GRK2 binders displacing RNA aptamer, biochemical, validation, human GRK2, bead flow cytometry (AID 488806;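 active means aptamer binding inhibition above 30%, about 3 SD of noise from non-fluorescent compounds; inactive means inhibition at or below 30%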). The note with it: bead-bound GRK2, FAM-aptamer displacement, at 10 µM, stronger effect = higher value.
Assay [14] concerns the target Beta-2 adrenergic receptor (Homo sapiens) (UniProt P07550). Nature of the assay: agonist-induced loss of surface beta2AR – cell-based, FAP fluorogen, flow cytometry, validation set, pilot screen (AID 504459;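 active means percent response above 42, roughly 3 SD of non-fluorescent test compounds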;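 further: agonist-driven loss of surface beta2AR via internalization measured by FAP dye flow cytometry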). The note with it: Am2.2-beta2AR cells, at 10 µM, stronger effect = higher value.
The target of assay [15] is AP-2 complex subunit beta (Homo sapiens) (UniProt P63010). Nature of the assay: beta-arrestin/AP2 interaction blockers – biochemical, validation set, GST-AP2 beads, flow cytometry, pilot screen (AID 504541;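 active means inhibition above 54%, about 3 SD of non-fluorescent compounds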;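 further: AP2 carries R879A mutation and is captured from E. coli lysate; bead-bound FITC arrestin peptide fluorescence measuring arrestin peptide binding to AP2; 0% = DMSO wells and 100% = excess unlabeled arrestin peptide control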). The note with it: FITC arrestin peptide, at 10 µM, stronger effect = higher value.
The nature of assay [16]: cytosolic pH regulators acting via V-ATPase – S. cerevisiae, pHLuorin, HTS validation (AID 504600; in the data active means response above about 15%;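 further: plate controls were DMSO for no effect and reference compound for full effect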). The note with it: V-ATPase proton transport, at 10 µM, stronger effect = higher value.
For assay [17], the system named is anti-desmoglein-3 scFv antibody binding to human DSG3. Nature of the assay: blockers of pathogenic pemphigus antibody–desmoglein-3 binding – biochemical, validation compound set, bead-based, flow cytometry, pilot screen (AID 588368;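 active means binding below the plate cutoff, the plate median minus 3 SD, with a reading above zero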;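 further: signal is the median channel fluorescence of bead-bound GFP antibody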). Conditions: Protein G beads, DSG3-Fc, scFv-GFP binding, at 10 µM, stronger effect = lower value.
For assay [18], the system named is Botulinum neurotoxin type F light chain protease (Clostridium botulinum). In words: Clostridium botulinum type F light chain protease inhibitors, microsphere substrate cleavage, validation (AID 588459; call rule not given here). The note with it: multiplex microsphere protease substrate cleavage assay, flow cytometry; at 10 µM; stronger effect = higher value.
The target in assay [19] is Botulinum neurotoxin type A (Clostridium botulinum) (UniProt P0DPI0). Nature of the assay: BoNT/A light chain protease inhibitors, biochemical, multiplex microsphere flow cytometry, validation set (AID 588460; call rule not given here). The note with it: at 10 µM, stronger effect = higher value.
Assay [20] deals with Lethal factor (Bacillus anthracis) (UniProt P15917). Nature of the assay: Bacillus anthracis lethal factor inhibition, microsphere flow cytometry protease assay, validation at 10 µM (AID 588461; call rule not given here). The note with it: multiplex microsphere protease cleavage assay, stronger effect = higher value.
Assay [21] in a line: Nile Red efflux blockade in pump-expressing yeast – validation compound set, multiplex, phenotypic, pilot screen (AID 588506;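 active means efflux inhibition above 0.42, the validation set average plus 4 SD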;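 further: Nile Red retained in cells so higher fluorescence means more efflux inhibition; 0 = negative control wells and 1 = enniatin B 25 µM full block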). The note with it: S. cerevisiae pump-expressing triplex, Nile Red efflux flow cytometry; at 10 µM; stronger effect = higher value.
In assay [22] the target is ATP-binding cassette sub-family B member 6 (Homo sapiens) (UniProt Q9NP58). Nature of the assay: blockers of ABCB6-driven porphyrin uptake – K562-ABCB6 cells, flow cytometry, validation set, pilot screen (AID 588550;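 active means inhibition above the screen-wide mean plus 3 SD, about 51%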;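 further: 0% = DMSO wells and 100% = benzethonium chloride 70 µM positive control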). Conditions: K562-ABCB6 porphyrin accumulation, 1 h, at 10 µM, stronger effect = higher value.
Assay [23] in a line: AML differentiation inducers, ER-HoxA9 marrow cells – cell-based, GFP/MAC1 double positive, flow cytometry, validation set, primary screen (AID 588685;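 active means differentiation response of at least 50%, scaled between solvent and reference control, from cells with both markers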;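 further: compound exposure lasts four days before antibody staining and flow analysis; 0% = DMSO wells and 100% = 5 µM fulvestrant positive control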). Conditions: stronger effect = higher value.
Setting [24] is: measured here: daughter cell gate.
[25] abbreviates: measured here: mother cell gate.
[26] abbreviates: measured here: daughter cell gate response.
The mark [27] stands for this setting: measured here: mother cell gate response.

Sequence of ATP-binding cassette sub-family B member 6 (Homo sapiens) (Q9NP58 whole entry, looked up): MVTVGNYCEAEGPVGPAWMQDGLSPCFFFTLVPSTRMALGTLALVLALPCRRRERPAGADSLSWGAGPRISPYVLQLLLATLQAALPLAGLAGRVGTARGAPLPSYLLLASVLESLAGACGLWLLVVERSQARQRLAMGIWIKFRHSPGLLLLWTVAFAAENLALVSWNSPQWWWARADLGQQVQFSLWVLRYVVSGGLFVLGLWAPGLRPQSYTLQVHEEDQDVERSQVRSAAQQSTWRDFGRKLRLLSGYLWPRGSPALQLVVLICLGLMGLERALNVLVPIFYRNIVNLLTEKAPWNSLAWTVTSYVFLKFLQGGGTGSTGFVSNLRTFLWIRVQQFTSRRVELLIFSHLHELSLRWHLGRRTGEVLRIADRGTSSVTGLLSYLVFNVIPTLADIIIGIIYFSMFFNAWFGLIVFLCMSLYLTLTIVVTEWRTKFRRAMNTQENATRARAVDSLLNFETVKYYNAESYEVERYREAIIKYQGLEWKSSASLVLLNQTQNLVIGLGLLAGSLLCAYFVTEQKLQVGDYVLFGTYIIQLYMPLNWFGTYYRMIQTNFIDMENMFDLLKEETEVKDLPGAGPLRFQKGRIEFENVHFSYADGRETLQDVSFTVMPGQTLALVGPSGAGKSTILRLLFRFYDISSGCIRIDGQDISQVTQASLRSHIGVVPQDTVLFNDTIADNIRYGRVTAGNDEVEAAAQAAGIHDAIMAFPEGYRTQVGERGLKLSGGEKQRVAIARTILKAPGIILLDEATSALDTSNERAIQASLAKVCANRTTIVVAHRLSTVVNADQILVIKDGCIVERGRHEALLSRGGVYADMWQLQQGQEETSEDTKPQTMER
Sequence of AP-2 complex subunit beta (Homo sapiens) (P63010 whole entry, looked up, one chain of several): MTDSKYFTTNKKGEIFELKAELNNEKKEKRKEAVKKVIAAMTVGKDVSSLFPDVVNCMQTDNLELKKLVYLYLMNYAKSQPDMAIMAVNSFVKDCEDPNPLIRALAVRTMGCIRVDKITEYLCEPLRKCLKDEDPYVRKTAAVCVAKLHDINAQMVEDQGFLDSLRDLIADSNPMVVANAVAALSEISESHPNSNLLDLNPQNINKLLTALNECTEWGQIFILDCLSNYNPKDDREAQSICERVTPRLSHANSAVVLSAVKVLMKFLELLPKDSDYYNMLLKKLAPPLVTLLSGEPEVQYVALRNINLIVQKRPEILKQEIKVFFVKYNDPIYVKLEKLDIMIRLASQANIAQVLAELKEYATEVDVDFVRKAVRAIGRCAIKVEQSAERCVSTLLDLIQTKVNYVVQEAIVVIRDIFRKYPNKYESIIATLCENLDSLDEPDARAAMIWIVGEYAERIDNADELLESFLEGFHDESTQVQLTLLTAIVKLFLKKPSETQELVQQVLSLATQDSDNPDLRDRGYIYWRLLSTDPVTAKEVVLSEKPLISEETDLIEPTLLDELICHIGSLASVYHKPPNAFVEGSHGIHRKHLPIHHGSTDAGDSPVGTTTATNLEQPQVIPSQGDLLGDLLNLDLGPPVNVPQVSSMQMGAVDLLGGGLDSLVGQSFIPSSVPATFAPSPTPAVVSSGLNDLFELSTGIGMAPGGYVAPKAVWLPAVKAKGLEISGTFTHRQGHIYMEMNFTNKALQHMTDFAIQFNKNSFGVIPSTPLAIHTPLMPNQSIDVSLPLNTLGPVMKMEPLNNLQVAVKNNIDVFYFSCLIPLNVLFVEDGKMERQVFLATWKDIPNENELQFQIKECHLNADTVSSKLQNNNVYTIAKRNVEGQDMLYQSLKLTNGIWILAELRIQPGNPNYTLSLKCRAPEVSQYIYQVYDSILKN
Sequence of Beta-adrenergic receptor kinase 1 (Homo sapiens) (P25098 whole entry, looked up): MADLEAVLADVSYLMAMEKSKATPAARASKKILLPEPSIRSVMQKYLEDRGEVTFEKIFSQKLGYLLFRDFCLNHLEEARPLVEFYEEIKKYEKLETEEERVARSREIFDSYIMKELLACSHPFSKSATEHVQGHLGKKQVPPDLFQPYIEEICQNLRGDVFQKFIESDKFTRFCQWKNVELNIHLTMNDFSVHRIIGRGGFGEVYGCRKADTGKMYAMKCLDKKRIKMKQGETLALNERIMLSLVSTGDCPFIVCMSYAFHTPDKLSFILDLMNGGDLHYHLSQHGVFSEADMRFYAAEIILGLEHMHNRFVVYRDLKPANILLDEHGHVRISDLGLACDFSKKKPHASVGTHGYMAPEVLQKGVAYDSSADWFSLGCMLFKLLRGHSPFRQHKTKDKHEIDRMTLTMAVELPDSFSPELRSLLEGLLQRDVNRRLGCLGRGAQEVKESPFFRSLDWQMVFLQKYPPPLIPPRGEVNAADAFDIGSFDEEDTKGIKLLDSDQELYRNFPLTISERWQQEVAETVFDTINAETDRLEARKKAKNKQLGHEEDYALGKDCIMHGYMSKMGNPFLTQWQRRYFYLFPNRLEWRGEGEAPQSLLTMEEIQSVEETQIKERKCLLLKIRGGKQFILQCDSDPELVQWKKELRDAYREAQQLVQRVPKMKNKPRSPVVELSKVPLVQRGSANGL
Sequence of Botulinum neurotoxin type A (Clostridium botulinum) (P0DPI0 whole entry, looked up): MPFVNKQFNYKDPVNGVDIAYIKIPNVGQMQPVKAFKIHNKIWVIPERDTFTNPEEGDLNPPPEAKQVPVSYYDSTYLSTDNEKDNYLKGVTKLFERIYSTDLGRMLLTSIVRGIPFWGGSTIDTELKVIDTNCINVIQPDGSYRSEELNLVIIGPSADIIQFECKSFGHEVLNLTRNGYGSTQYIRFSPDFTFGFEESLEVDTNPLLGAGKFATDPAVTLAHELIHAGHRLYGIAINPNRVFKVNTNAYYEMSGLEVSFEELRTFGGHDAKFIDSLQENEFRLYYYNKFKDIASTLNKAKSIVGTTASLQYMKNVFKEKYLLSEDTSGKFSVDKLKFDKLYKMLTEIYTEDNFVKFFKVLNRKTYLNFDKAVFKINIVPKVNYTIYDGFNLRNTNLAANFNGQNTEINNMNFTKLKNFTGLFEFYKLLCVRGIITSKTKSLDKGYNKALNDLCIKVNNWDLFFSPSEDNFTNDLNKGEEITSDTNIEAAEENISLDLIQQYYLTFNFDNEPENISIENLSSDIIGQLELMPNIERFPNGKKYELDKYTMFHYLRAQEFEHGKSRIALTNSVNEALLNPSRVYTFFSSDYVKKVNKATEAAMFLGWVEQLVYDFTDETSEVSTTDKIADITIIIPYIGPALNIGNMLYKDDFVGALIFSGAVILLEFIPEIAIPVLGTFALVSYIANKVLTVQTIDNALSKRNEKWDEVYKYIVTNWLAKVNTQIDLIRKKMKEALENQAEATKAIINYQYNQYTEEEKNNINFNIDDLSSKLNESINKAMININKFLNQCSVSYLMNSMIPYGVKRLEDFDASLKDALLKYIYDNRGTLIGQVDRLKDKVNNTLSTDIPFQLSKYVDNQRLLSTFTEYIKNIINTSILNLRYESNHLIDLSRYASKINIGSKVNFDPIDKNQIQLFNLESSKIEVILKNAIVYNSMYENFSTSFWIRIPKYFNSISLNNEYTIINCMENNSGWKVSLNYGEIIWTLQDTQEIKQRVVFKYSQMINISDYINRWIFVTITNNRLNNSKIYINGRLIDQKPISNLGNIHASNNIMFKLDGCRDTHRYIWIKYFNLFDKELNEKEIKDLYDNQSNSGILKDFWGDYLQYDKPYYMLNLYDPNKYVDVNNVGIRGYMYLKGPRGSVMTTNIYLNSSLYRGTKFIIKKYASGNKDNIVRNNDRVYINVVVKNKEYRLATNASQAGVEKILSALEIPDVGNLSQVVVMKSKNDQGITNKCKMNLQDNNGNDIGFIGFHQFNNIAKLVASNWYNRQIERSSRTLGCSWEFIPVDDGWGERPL
Sequence of Lethal factor (Bacillus anthracis) (P15917 whole entry, looked up): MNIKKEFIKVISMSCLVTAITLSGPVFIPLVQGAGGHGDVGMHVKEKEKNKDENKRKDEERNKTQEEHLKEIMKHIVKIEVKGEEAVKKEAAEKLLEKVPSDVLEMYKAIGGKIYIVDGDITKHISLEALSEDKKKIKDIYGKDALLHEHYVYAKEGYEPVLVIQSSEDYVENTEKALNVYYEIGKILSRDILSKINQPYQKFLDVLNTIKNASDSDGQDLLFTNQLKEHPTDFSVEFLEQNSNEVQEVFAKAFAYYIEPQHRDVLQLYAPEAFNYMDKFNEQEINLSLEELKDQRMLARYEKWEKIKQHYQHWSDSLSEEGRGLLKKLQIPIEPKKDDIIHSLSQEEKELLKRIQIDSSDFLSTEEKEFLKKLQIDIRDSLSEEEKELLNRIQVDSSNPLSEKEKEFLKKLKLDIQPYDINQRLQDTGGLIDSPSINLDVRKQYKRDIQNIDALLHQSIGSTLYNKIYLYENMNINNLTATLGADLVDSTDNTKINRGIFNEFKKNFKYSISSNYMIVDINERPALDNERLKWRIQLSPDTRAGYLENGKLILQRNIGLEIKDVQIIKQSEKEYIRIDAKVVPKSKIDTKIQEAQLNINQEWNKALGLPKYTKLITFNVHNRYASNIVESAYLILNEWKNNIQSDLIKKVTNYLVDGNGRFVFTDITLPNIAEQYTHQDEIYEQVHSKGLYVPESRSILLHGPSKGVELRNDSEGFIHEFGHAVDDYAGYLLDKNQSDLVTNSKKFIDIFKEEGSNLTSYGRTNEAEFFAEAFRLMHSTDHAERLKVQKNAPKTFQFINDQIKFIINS
Sequence of Beta-2 adrenergic receptor (Homo sapiens) (P07550 whole entry, looked up): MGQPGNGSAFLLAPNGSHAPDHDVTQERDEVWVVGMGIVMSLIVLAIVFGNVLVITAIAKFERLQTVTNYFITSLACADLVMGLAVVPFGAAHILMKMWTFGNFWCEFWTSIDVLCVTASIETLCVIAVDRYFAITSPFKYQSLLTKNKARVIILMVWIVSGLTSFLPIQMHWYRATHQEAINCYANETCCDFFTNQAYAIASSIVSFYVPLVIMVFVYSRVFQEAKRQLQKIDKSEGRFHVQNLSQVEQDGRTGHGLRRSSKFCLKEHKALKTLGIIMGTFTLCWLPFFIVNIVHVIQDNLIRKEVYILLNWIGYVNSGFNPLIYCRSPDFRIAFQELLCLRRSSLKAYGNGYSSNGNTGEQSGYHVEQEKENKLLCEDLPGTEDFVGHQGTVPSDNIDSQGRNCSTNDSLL

As to `O=c1oc2ccccc2c(O)c1[C@H]1c2ccc(O)cc2Oc2c1c(=O)oc1ccccc21`, the GFP response vs DMSO was 108% (inactive) in [1], 96.1% in [1] (setting [24]), 98.9% in assay [1] (setting [25]) and 102% (inactive) in assay [3]. The GFP response relative to DMSO in assay [2] is 190% (active); in assay [2] (setting [26]), 167%; in assay [2] (setting [27]), 192%. The GFP response, % of DMSO in assay [4] is 90.4% (inactive); in [5], 76.9% (inactive); in assay [5] (setting [24]) it was 78.5%; in assay [5] (setting [25]) it was 71.9%.

For the compound `O=C1NC(=O)N(Cc2ccco2)C(=O)/C1=C/c1ccc(-c2cccc([N+](=O)[O-])c2)o1`, the GFP response vs DMSO is 102% (inactive) in [1], 102% in [1] (setting [24]), 96.7% in assay [1] (setting [25]) and 94.7% (inactive) in assay [3]. Further, the GFP response relative to DMSO in assay [2] is 167% (active); in assay [2] (setting [26]), 151%; in assay [2] (setting [27]) it was 176%. Further, the GFP response, % of DMSO in assay [4] was 90.9% (inactive); in [5], 93% (inactive); in assay [5] (setting [24]), 95.6%; in assay [5] (setting [25]), 85.8%.

For the compound `O=c1[nH]c(=O)n(Cc2ccc(F)cc2)c(O)c1C=NCCN1CCCCC1`, the GFP response vs DMSO in assay [1] is 96.9% (inactive); in assay [1] (setting [24]), 97%; in assay [1] (setting [25]), 94.8%; in assay [3], 101% (inactive). The GFP response relative to DMSO was 95.3% (inactive) in [2], 94.4% in assay [2] (setting [26]) and 94.4% in assay [2] (setting [27]). The GFP response, % of DMSO in assay [4] was 102% (inactive); in assay [5], 95.8% (inactive); in assay [5] (setting [24]), 97.6%; in [5] (setting [25]) it was 94.9%.

On to `Cc1ccc(/C=C2\C(=O)NC(=O)N(CC3CCCO3)C2=O)s1` (centres undefined), for which the GFP response vs DMSO in assay [1] is 92.7% (inactive); in assay [1] (setting [24]), 95.9%; in assay [1] (setting [25]) it was 94.8%; in assay [3] it was 92% (inactive). The GFP response relative to DMSO in [2] was 102% (inactive); in assay [2] (setting [26]), 102%; in assay [2] (setting [27]), 104%. For the same compound, the GFP response, % of DMSO in assay [4] is 92.1% (inactive); in assay [5], 82.6% (inactive); in assay [5] (setting [24]) it was 86.2%; in assay [5] (setting [25]) it was 79.5%.

In the case of `CC12CN3CC(C)(CN(C1)C3c1cccnc1)C2=O` (centres undefined), in assay [6], the percent of DMSO control GFP is 95.2% (inactive). The GFP response vs DMSO in assay [7] was 117% (inactive); in assay [9], 81.4% (inactive). The percent response of DMSO control in [8] was 97.9% (inactive). This compound also had a double positive events in [10] of 58%. Besides, the vesicle binding response in assay [10] was 174% (inactive). The inhibition in assay [11] was 8.4% (inactive); in [15], -8.61% (inactive); in assay [18], -1.6% (inactive); in [19] it was 0.6% (inactive); in assay [20], 9.9% (inactive); in assay [22] it was 7% (inactive). In [12], the superoxide response (% of plate) is 108% (inactive). For the same compound, in assay [13], the aptamer binding inhibition was 4% (inactive). Further, the response in assay [14] was 1.06% (inactive); in assay [16], 0.14% (inactive). The binding (% of control) in assay [17] was 95.4% (inactive). Also, the efflux inhibition (fraction of control) in [21] is 0.3 (inactive). In addition, the differentiation response in assay [23] is -3.28% (inactive).

Consider `CN1C(=O)C(=Cc2ccc(SC3CCCCC3)o2)C(=O)N(C)C1=O`, for which the GFP response vs DMSO in assay [1] was 95.8% (inactive); in assay [1] (setting [24]), 98.3%; in assay [1] (setting [25]), 92.3%; in assay [3] it was 98.8% (inactive). The GFP response relative to DMSO in assay [2] was 143% (inactive); in [2] (setting [26]), 134%; in assay [2] (setting [27]) it was 150%. Also, the GFP response, % of DMSO in [4] was 101% (inactive); in assay [5], 83.5% (inactive); in assay [5] (setting [24]) it was 84.1%; in [5] (setting [25]), 77.8%.

Turning to `O=C1NC(=O)C(=Cc2ccc(Sc3ccccc3)o2)C(=O)N1`, the GFP response vs DMSO in assay [1] is 103% (inactive); in [1] (setting [24]), 93.1%; in assay [1] (setting [25]) it was 89.2%; in [3], 92% (inactive). In addition, the GFP response relative to DMSO in [2] was 140% (inactive); in assay [2] (setting [26]) it was 107%; in [2] (setting [27]), 148%. The GFP response, % of DMSO in assay [4] is 83.6% (inactive); in assay [5], 91.2% (inactive); in [5] (setting [25]), 77.2%.
